The results in this text go back to paper PMC8384837, “Expanding the binding specificity for RNA recognition by a PUF domain”.

What all share (test): yeast three-hybrid, YBZ-1, SC-Leu-His + 0.5 mM 3-AT, 4 days
Common to all, as to settings: tags: N-Gal4 AD-HA kept; label: inside an RPR1-promoter hybrid RNA with tandem MS2 sites; ssRNA

Assay [1] addresses PUM1 PUF domain R7-GQR (Homo sapiens, UniProt Q14671 828-1176, S1079G;N1080Q;E1083R). An outline of the steps:
(§1)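 Each repeat of the Pumilio-1 PUF domain was randomized at its three base-contacting residues, and these libraries were co-expressed from a centromeric plasmid with matching RNA elements in strain YBZ-1. After four days on SC-Leu (input) or SC-Leu-His + 0.5 mM 3-AT (selection), the repeat regions were PCR-amplified and Illumina-sequenced. The interaction score compares variant frequency between input and selection as a log change, computed in log2 with a pseudocount of 1 for absent variants.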

Assay [2] addresses PUM1 PUF domain R7-EFR (Homo sapiens, UniProt Q14671 828-1176, S1079E;N1080F;E1083R). A digest of the protocol: as §1
The target of assay [3] is PUM1 PUF domain R1-SPE (Homo sapiens, UniProt Q14671 828-1176, R864P;Q867E). A digest of the protocol:
as §1

The target of assay [4] is PUM1 PUF domain R1-RVM (Homo sapiens, UniProt Q14671 828-1176, S863R;R864V;Q867M). An outline of the steps:
as §1

Assay [5] has as its target PUM1 PUF domain R1-RCV (Homo sapiens, UniProt Q14671 828-1176, S863R;R864C;Q867V). An outline of the steps:
as §1

Assay [6] has as its target PUM1 PUF domain R1-KLE (Homo sapiens, UniProt Q14671 828-1176, S863K;R864L;Q867E). A digest of the protocol: as §1
In assay [7] the target is PUM1 PUF domain R5-RAR (Homo sapiens, UniProt Q14671 828-1176, C1007R;R1008A;Q1011R). A digest of the protocol:
as §1

Assay [8] addresses PUM1 PUF domain R5-RQL (Homo sapiens, UniProt Q14671 828-1176, C1007R;R1008Q;Q1011L). A digest of the protocol: as §1
Assay [9] addresses PUM1 PUF domain R5-FRL (Homo sapiens, UniProt Q14671 828-1176, C1007F;Q1011L). An outline of the steps: as §1
Assay [10] deals with PUM1 PUF domain R4-QHK (Homo sapiens, UniProt Q14671 828-1176, N971Q;Q975K). An outline of the steps:
as §1

Assay [11] deals with PUM1 PUF domain R4-PHC (Homo sapiens, UniProt Q14671 828-1176, N971P;Q975C). An outline of the steps:
as §1

With “GGCUAGAACUAGUGGAUCCCCCGGCGCCCGGCGGCUCGAGCCCGGGUAAGUUUAAAUAGUCUGCAUGCCGCCGGGCGCCAUGCCUGCAGGUCGACUCUAGAAAACAUG”, the values for the binding signal in assay [1] and in assay [2] were 2.78 log2 enrichment (interaction score) and 2.09 log2 enrichment (interaction score), respectively.

Regarding “GGCUAGAACUAGUGGAUCCCCCGGCGCCCGGCGGCUCGAGCCCGGGUAAGUCUAAAUAGUCUGCAUGCCGCCGGGCGCCAUGCCUGCAGGUCGACUCUAGAAAACAUG”, the binding signal in assay [2] was 2.21 log2 enrichment (interaction score).

With “GGCUAGAACUAGUGGAUCCCCCGGCGCCCGGCGGCUCGAGCCCGGGUAAGUGUAAAUUGUCUGCAUGCCGCCGGGCGCCAUGCCUGCAGGUCGACUCUAGAAAACAUG”, the binding signal was 2.78 log2 enrichment (interaction score) in assay [3], 2.87 log2 enrichment (interaction score) in [4], 1.82 log2 enrichment (interaction score) in assay [5] and 4.05 log2 enrichment (interaction score) in [6].

For “GGCUAGAACUAGUGGAUCCCCCGGCGCCCGGCGGCUCGAGCCCGGGUAAGUGUCAAUAGUCUGCAUGCCGCCGGGCGCCAUGCCUGCAGGUCGACUCUAGAAAACAUG”, the binding signal in assay [7] was 3.66 log2 enrichment (interaction score); in assay [8] it was 2.74 log2 enrichment (interaction score); in [9], 2.63 log2 enrichment (interaction score).

“GGCUAGAACUAGUGGAUCCCCCGGCGCCCGGCGGCUCGAGCCCGGGUAAGUGUACAUAGUCUGCAUGCCGCCGGGCGCCAUGCCUGCAGGUCGACUCUAGAAAACAUG”: the binding signal in [10] is 3.41 log2 enrichment (interaction score); in [11], 3.16 log2 enrichment (interaction score).
